From PubChem BioAssay (NCATS)
Results filed as inconclusive are left out. The source made the active and inactive calls. Calls follow the shape of the dose curve; as a rule, active = well fitted curve in the direction sought with a large enough effect; inconclusive = small, poorly fitted or top-dose-only effect, or another doubt; inactive = no such curve, though single readings can be large; an effect the other way counts as inactive or inconclusive.

What was measured:
[1] = test system: KB-3-1; test: Cytotoxic Profiling of Annotated Libraries Using Quantitative High-Throughput Screening (AID 1296008); conditions: Five cell lines viability, CellTiter-Glo ATP luminescence, 48-72 h; max response: active compounds read low; also: nearly all actives have a fitted effect of over 60% in size; as to max response: % is scaled to controls: 0 for no effect and ±100 for the full control effect
Method in brief: (§1)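 Cells exposed to compounds for 48 or 72 hr at 37 degrees Celsius. Viability read as ATP-coupled luminescence with CellTiter-Glo after 10 min at room temperature.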

[2] = test system: NIH3T3; test: as above; conditions: Five cell lines viability, CellTiter-Glo ATP luminescence, 48-72 h; max response: active compounds read low
Method in brief: as §1

[3] = test system: HEK293T; test: qHTS assay to identify novel small-molecules to repurpose for Merkel cell carcinoma treatment (AID 1296009); conditions: MCC and control cell lines, CellTiter-Glo viability, 72 h; series mostly up to 44.8 µM; also: nearly all actives have a fitted effect of over 60% in size
Method in brief: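 Cells were incubated with compound for 72 hr at 37 degree celsius before CellTiter-Glo addition. Luminescence was normalized with no-cell wells as full cytotoxicity and DMSO as baseline.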

[4] = test system: C33A; test: Primary qHTS to identify gynecologic anti-cancer compounds using libraries of approved drugs and bioactive compounds (AID 1345084); conditions: Gynecologic cancer cell panel viability, ATPlite luminescence, 48 h; series mostly up to 57.5 µM; also: % is scaled to controls: 0 for no effect and ±100 for the full control effect; nearly all actives have a fitted effect of over 55% in size
Method in brief: (§2)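 Five-point cytotoxicity, 48 h drug exposure at 37 C, 5% CO2, on cells seeded 16 h beforehand. ATP content read by ATPlite luminescence.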

[5] = test system: CAOV3; test: as above; conditions: Gynecologic cancer cell panel viability, ATPlite luminescence, 48 h; series mostly up to 57.5 µM
Method in brief: as §2

[6] = test system: CASKI; test: as above; conditions: Gynecologic cancer cell panel viability, ATPlite luminescence, 48 h; series mostly up to 57.5 µM
Method in brief: as §2

[7] = test system: Es-2; test: as above; conditions: Gynecologic cancer cell panel viability, ATPlite luminescence, 48 h; series mostly up to 57.5 µM
Method in brief: as §2

[8] = test system: HeLa; test: as above; conditions: Gynecologic cancer cell panel viability, ATPlite luminescence, 48 h; series mostly up to 57.5 µM
Method in brief: as §2

[9] = test system: Hek293T; test: as above; conditions: Gynecologic cancer cell panel viability, ATPlite luminescence, 48 h, control line for the selectivity index; series mostly up to 57.5 µM
Method in brief: as §2

[10] = test system: JEG-3; test: as above; conditions: Gynecologic cancer cell panel viability, ATPlite luminescence, 48 h; series mostly up to 57.5 µM
Method in brief: as §2

[11] = test system: OV90; test: as above; conditions: Gynecologic cancer cell panel viability, ATPlite luminescence, 48 h; series mostly up to 57.5 µM
Method in brief: as §2

[12] = test system: PA-1; test: as above; conditions: Gynecologic cancer cell panel viability, ATPlite luminescence, 48 h; series mostly up to 57.5 µM
Method in brief: as §2

CC(=O)c1c(O)cc2c(c1C)C(=O)CC(O)C2 (stereo unspecified)
inactive: max response [1] 9.72% | max response [2] 1.74% | Potency [3] | Potency [4] | Potency [5] | Potency [6] | Potency [7] | Potency [8] | Potency [9] | Potency [10] | Potency [11] | Potency [12]

C=CC1(C)CC(O)C2(CCC3C(C)(C(=O)O)CCCC3(C)C2=O)C1 (stereo unspecified)
inactive: outcome [1] | max response [2] 1.85% | Potency [3] | Potency [4] | Potency [5] | Potency [6] | Potency [7] | Potency [8] | Potency [9] | Potency [10] | Potency [11] | Potency [12]

CC(c1c[nH]c2ccccc12)C(O)C(=O)O (stereo unspecified)
inactive: outcome [1] | max response [2] 3.62% | Potency [3] | Potency [4] | Potency [5] | Potency [6] | Potency [7] | Potency [8] | Potency [9] | Potency [10] | Potency [11] | Potency [12]

COc1ccccc1CC(C(=O)O)N(C)C(=O)c1ccccc1 (stereo unspecified)
inactive: max response [1] 2.61% | max response [2] -9.18% | Potency [3] | Potency [4] | Potency [5] | Potency [6] | Potency [7] | Potency [8] | Potency [9] | Potency [10] | Potency [11] | Potency [12]

C=C1[C@H]2CC[C@]3(O)[C@@](CC[C@@H]4[C@](C)(C(=O)O)CCC[C@]43C)(C2)[C@H]1OC(=O)/C(C)=C\C
inactive: outcome [1] | max response [2] 0.4% | Potency [3] | Potency [4] | Potency [5] | Potency [6] | Potency [7] | Potency [8] | Potency [9] | Potency [10] | Potency [11] | Potency [12]

CCOc1c2c(c(OCC)c3ccccc13)C(=O)N(c1ccc(CC(=O)NS(=O)(=O)c3ccccc3)cc1)C2
inactive: max response [1] 1.17% | max response [2] 3.33% | Potency [3] | Potency [4] | Potency [5] | Potency [6] | Potency [7] | Potency [8] | Potency [9] | Potency [10] | Potency [11] | Potency [12]

CC1(C)CC[C@]2(C(=O)O)CC[C@]3(C)C(=CCC4[C@@]5(C)CC[C@H](O[C@@H]6O[C@H](C(=O)O)[C@@H](O)[C@H](O)[C@H]6O)C(C)(CO)C5CC[C@]43C)C2C1 (stereo partly specified)
inactive: outcome [1] | max response [2] -4.92% | Potency [3] | Potency [4] | Potency [5] | Potency [6] | Potency [7] | Potency [8] | Potency [9] | Potency [10] | Potency [11] | Potency [12]

COc1cccc2c1CCC[C@H]2CN(C)CCc1ccc2ccoc2c1
inactive: max response [1] 4.61% | max response [2] -8.39% | Potency [3] | Potency [4] | Potency [5] | Potency [6] | Potency [7] | Potency [8] | Potency [9] | Potency [10] | Potency [11] | Potency [12]

C[C@@H]1O[C@@H](O[C@H]2[C@H](O[C@H]3CO[C@@H](O[C@H]4CC[C@@]5(C)C(CC[C@]6(C)C5CC[C@]57OC[C@@]8(CC[C@](C)(CO)CC85)[C@H](O)C[C@]76C)C4(C)C)[C@H](O[C@@H]4O[C@H](CO)[C@@H](O)[C@H](O)[C@H]4O)[C@H]3O)O[C@H](CO)[C@@H](O)[C@@H]2O)[C@H](O)[C@H](O)[C@H]1O (stereo partly specified)
inactive: max response [1] 5.69% | max response [2] 2.44% | outcome [3] inactive [at 9.27 µM] | activity change, negative = cytotoxicity [4] -5.68% [at 11.6 µM] | activity change, negative = cytotoxicity [5] -8.26% [at 11.6 µM] | activity change, negative = cytotoxicity [6] -2.01% [at 11.6 µM] | activity change, negative = cytotoxicity [7] -8.3% [at 11.6 µM] | activity change, negative = cytotoxicity [8] 0% [at 11.6 µM] | activity change, negative = cytotoxicity [9] 0.0587% [at 11.6 µM] | activity change, negative = cytotoxicity [10] -0.317% [at 11.6 µM] | activity change, negative = cytotoxicity [11] 0.0764% [at 11.6 µM] | activity change, negative = cytotoxicity [12] 4.72% [at 11.6 µM]

C[C@@H]1O[C@@H](O[C@H]2[C@H](OC(=O)C34CCC(C)(C)CC3C3=CCC5C6(C)CC(O)C(O[C@@H]7O[C@H](CO)[C@@H](O)[C@H](O)[C@H]7O)C(C)(C(=O)O)C6CCC5(C)C3(CO)CC4)O[C@H](C)[C@H](O)[C@@H]2O)[C@H](O)[C@H](O)[C@H]1O[C@@H]1OC[C@@H](O)[C@H](O)[C@H]1O (stereo partly specified)
inactive: outcome [1] | max response [2] 2.3% | outcome [3] inactive [at 9.27 µM] | activity change, negative = cytotoxicity [4] 7.58% [at 11.6 µM] | activity change, negative = cytotoxicity [5] 18.2% [at 11.6 µM] | activity change, negative = cytotoxicity [6] 8.6% [at 11.6 µM] | activity change, negative = cytotoxicity [7] 0.101% [at 11.6 µM] | activity change, negative = cytotoxicity [8] 10.9% [at 11.6 µM] | activity change, negative = cytotoxicity [9] 7.78% [at 11.6 µM] | activity change, negative = cytotoxicity [10] 4.58% [at 11.6 µM] | activity change, negative = cytotoxicity [11] 3.81% [at 11.6 µM] | activity change, negative = cytotoxicity [12] 8.42% [at 11.6 µM]

C=C1[C@@H]2[C@H]3OC(=O)C(=C)[C@@H]3CC[C@@](C)(O)[C@@H]2C[C@@H]1O[C@@H]1O[C@H](CO)[C@@H](O)[C@H](O)[C@H]1O
inactive: max response [1] 1.42% | max response [2] -3.98% | Potency [3] | Potency [4] | Potency [5] | Potency [6] | Potency [7] | Potency [8] | Potency [9] | Potency [10] | Potency [11] | Potency [12]

COC(=O)C1=CO[C@@H](O[C@@H]2O[C@H](CO)[C@@H](O)[C@H](O)[C@H]2O)[C@@H]2[C@@](C)(O)[C@@H](O)C[C@]12O
inactive: max response [1] 1.93% | max response [2] -0.0114% | Potency [3] | Potency [4] | Potency [5] | Potency [6] | Potency [7] | Potency [8] | Potency [9] | Potency [10] | Potency [11] | Potency [12]

COc1ccccc1-n1c(SCC(=O)Nc2nc3ccc(C)cc3s2)nc2c(c1=O)SCC2
inactive: max response [1] 6.25% | max response [2] 3.32% | Potency [3] | Potency [4] | Potency [5] | Potency [6] | Potency [7] | Potency [8] | Potency [9] | Potency [10] | Potency [11] | Potency [12]
